# Assay results published in the supplement of paper PMC7411054.
# Where a name gives a salt, the structure may show the parent alone.
# Experiments:
# Conditions in all cases: treatment time: 24 h
# A549-ACTB-RAB5A [1] = assay: lowest phenotypically active concentration; higher = less potent
# Method in brief: (§1)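 Cells from fifteen gene-edited reporter lines (A549, HepG2 and WPMY1) were treated for 24 h at 0.3, 1, 3 or 9 µM and imaged live, four wells per condition. Features were normalised per well to solvent control wells. A condition deviated if ≥3 of 4 wells passed the 95th percentile of control Euclidean distances and was reproducible if its median replicate Pearson correlation beat the 95th percentile of non-replicates; phenotypic activity needed both.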
# A549-CANX-COX4 [2] = assay: as above
# Method in brief: as §1
# A549-GM130-SQSTM1 [3] = assay: as above
# Method in brief: as §1
# A549-TP53BP1-CLTA [4] = assay: as above
# Method in brief: as §1
# A549-TUBA1B-RELA [5] = assay: as above
# Method in brief: as §1
# HepG2-GM130-SQSTM1 [6] = assay: as above
# Method in brief: as §1
# A549-ACTB-RAB5A [7] = assay: phenotypically active (imaging signature differs from DMSO and reproducible) at any of 0.3-9 uM (binary (1 = active, 0 = inactive)); higher = active
# Method in brief: as §1
# A549-CANX-COX4 [8] = assay: as above
# Method in brief: as §1
# A549-GM130-SQSTM1 [9] = assay: as above
# Method in brief: as §1
# A549-TP53BP1-CLTA [10] = assay: as above
# Method in brief: as §1
# A549-TUBA1B-RELA [11] = assay: as above
# Method in brief: as §1
# HepG2-ACTB-RAB5A = assay: as above
# Method in brief: as §1
# HepG2-CANX-COX4 = assay: as above
# Method in brief: as §1
# HepG2-GM130-SQSTM1 [12] = assay: as above
# Method in brief: as §1
# HepG2-TP53BP1-CLTA = assay: as above
# Method in brief: as §1
# HepG2-TUBA1B-RELA = assay: as above
# Method in brief: as §1
# WPMY1-CANX-COX4 = assay: as above
# Method in brief: as §1
# WPMY1-GM130-SQSTM1 = assay: as above
# Method in brief: as §1
# WPMY1-TP53BP1-CLTA = assay: as above
# Method in brief: as §1
# WPMY1-TUBA1B-RELA = assay: as above
# Method in brief: as §1
SMILES,lowest phenotypically active concentration (A549-ACTB-RAB5A [1]),lowest phenotypically active concentration (A549-CANX-COX4 [2]),lowest phenotypically active concentration (A549-GM130-SQSTM1 [3]),lowest phenotypically active concentration (A549-TP53BP1-CLTA [4]),lowest phenotypically active concentration (A549-TUBA1B-RELA [5]),lowest phenotypically active concentration (HepG2-GM130-SQSTM1 [6]),phenotypically active (A549-ACTB-RAB5A [7]),phenotypically active (A549-CANX-COX4 [8]),phenotypically active (A549-GM130-SQSTM1 [9]),phenotypically active (A549-TP53BP1-CLTA [10]),phenotypically active (A549-TUBA1B-RELA [11]),phenotypically active (HepG2-ACTB-RAB5A),phenotypically active (HepG2-CANX-COX4),phenotypically active (HepG2-GM130-SQSTM1 [12]),phenotypically active (HepG2-TP53BP1-CLTA),phenotypically active (HepG2-TUBA1B-RELA),phenotypically active (WPMY1-CANX-COX4),phenotypically active (WPMY1-GM130-SQSTM1),phenotypically active (WPMY1-TP53BP1-CLTA),phenotypically active (WPMY1-TUBA1B-RELA)
Cc1c[nH]c2nccc(Oc3c(F)cc(Nc4cc(Cl)nc(N)n4)cc3F)c12,≤ 0.3 µM,≤ 0.3 µM,≤ 0.3 µM,≤ 0.3 µM,1 µM,≤ 0.3 µM,1 (active),1 (active),1 (active),1 (active),1 (active),1 (active),1 (active),1 (active),1 (active),1 (active),1 (active),1 (active),1 (active),1 (active)
COc1ccc(S(=O)(=O)N(C(C)=O)c2ccccc2/C=C/c2cc[n+]([O-])cc2)cc1,1 µM,3 µM,≤ 0.3 µM,3 µM,≤ 0.3 µM,3 µM,1 (active),1 (active),1 (active),1 (active),1 (active),1 (active),1 (active),1 (active),1 (active),1 (active),1 (active),1 (active),1 (active),1 (active)
COc1ccccc1-c1c[nH]c2ncc(-c3cncc(C(=O)N(C)C)c3)cc12,≤ 0.3 µM,1 µM,≤ 0.3 µM,≤ 0.3 µM,≤ 0.3 µM,≤ 0.3 µM,1 (active),1 (active),1 (active),1 (active),1 (active),1 (active),1 (active),1 (active),1 (active),1 (active),1 (active),1 (active),1 (active),1 (active)
CCC(=O)N1CCN(c2ccc(-n3c(=O)ccc4cnc5ccc(-c6cnc7ccccc7c6)cc5c43)cc2C(F)(F)F)CC1 [Torin 1],≤ 0.3 µM,≤ 0.3 µM,≤ 0.3 µM,≤ 0.3 µM,≤ 0.3 µM,≤ 0.3 µM,1 (active),1 (active),1 (active),1 (active),1 (active),1 (active),1 (active),1 (active),1 (active),1 (active),1 (active),1 (active),1 (active),1 (active)
O=C(c1cccc(Cl)c1F)N1CCN(Cc2cccc(Nc3nccs3)n2)CC1,≤ 0.3 µM,1 µM,1 µM,1 µM,1 µM,≤ 0.3 µM,1 (active),1 (active),1 (active),1 (active),1 (active),1 (active),1 (active),1 (active),1 (active),1 (active),1 (active),1 (active),1 (active),1 (active)
Nc1ccc(-c2cccc3c(=O)cc(N4CCOCC4)oc23)cc1,3 µM,9 µM,9 µM,9 µM,9 µM,3 µM,1 (active),1 (active),1 (active),1 (active),1 (active),1 (active),1 (active),1 (active),1 (active),1 (active),1 (active),1 (active),1 (active),1 (active)
CCOC(=O)CCNc1cc(N2CCc3ccccc3CC2)nc(-c2ccccn2)n1,3 µM,9 µM,9 µM,3 µM,3 µM,3 µM,1 (active),1 (active),1 (active),1 (active),1 (active),1 (active),1 (active),1 (active),1 (active),1 (active),1 (active),1 (active),1 (active),1 (active)
C[C@@H]1CN(CC(=O)Nc2ccc3c(c2)Cc2cccc(-c4cc(=O)cc(N5CCOCC5)o4)c2S3)C[C@H](C)O1,3 µM,9 µM,3 µM,9 µM,9 µM,3 µM,1 (active),1 (active),1 (active),1 (active),1 (active),1 (active),1 (active),1 (active),1 (active),1 (active),1 (active),1 (active),1 (active),1 (active)
Nc1ccc(-c2ccc3ncc4ccc(=O)n(-c5cccc(C(F)(F)F)c5)c4c3c2)cn1 [Torin 2],≤ 0.3 µM,≤ 0.3 µM,≤ 0.3 µM,≤ 0.3 µM,≤ 0.3 µM,≤ 0.3 µM,1 (active),1 (active),1 (active),1 (active),1 (active),1 (active),1 (active),1 (active),1 (active),1 (active),1 (active),1 (active),1 (active),1 (active)
C[C@@H](CN1CCC(n2c(=O)[nH]c3cc(Cl)ccc32)CC1)NC(=O)c1ccc2ccccc2c1,3 µM,9 µM,3 µM,9 µM,3 µM,9 µM,1 (active),1 (active),1 (active),1 (active),1 (active),1 (active),1 (active),1 (active),1 (active),1 (active),1 (active),1 (active),1 (active),1 (active)
Cc1ccc(-n2nc(C(C)(C)C)cc2NC(=O)Nc2ccc(OCCN3CCOCC3)c3ccccc23)cc1,3 µM,9 µM,3 µM,9 µM,3 µM,3 µM,1 (active),1 (active),1 (active),1 (active),1 (active),1 (active),1 (active),1 (active),1 (active),1 (active),1 (active),1 (active),1 (active),1 (active)
C=CC(=O)Nc1cccc(CN2C(=O)N(c3c(Cl)c(OC)cc(OC)c3Cl)Cc3cnc(NCCCCN(CC)CC)nc32)c1 [FIIN 1 hydrochloride],≤ 0.3 µM,3 µM,≤ 0.3 µM,3 µM,1 µM,≤ 0.3 µM,1 (active),1 (active),1 (active),1 (active),1 (active),1 (active),1 (active),1 (active),1 (active),1 (active),1 (active),1 (active),1 (active),1 (active)
COc1cc(/C=C/C(=O)N2CCC=CC2=O)cc(OC)c1OC [Piperlongumine],3 µM,9 µM,3 µM,9 µM,9 µM,3 µM,1 (active),1 (active),1 (active),1 (active),1 (active),1 (active),1 (active),1 (active),1 (active),1 (active),1 (active),1 (active),1 (active),1 (active)
COc1cc(C(=O)N2CCC(N3CCN(C)CC3)CC2)ccc1Nc1ncc2c(n1)N(C)c1ccccc1C(=O)N2C,3 µM,3 µM,3 µM,9 µM,3 µM,1 µM,1 (active),1 (active),1 (active),1 (active),1 (active),1 (active),1 (active),1 (active),1 (active),1 (active),1 (active),1 (active),1 (active),1 (active)
O=C1c2c(O)ccc(O)c2C(=O)c2c(NCCNCCO)ccc(NCCNCCO)c21 [mitoxantrone],≤ 0.3 µM,≤ 0.3 µM,≤ 0.3 µM,≤ 0.3 µM,≤ 0.3 µM,≤ 0.3 µM,1 (active),1 (active),1 (active),1 (active),1 (active),1 (active),1 (active),1 (active),1 (active),1 (active),1 (active),1 (active),1 (active),1 (active)
C=C1CN(Cc2ccc(C(=O)Nc3ccccc3N)cc2)C(=O)c2ccccc21,≤ 0.3 µM,≤ 0.3 µM,≤ 0.3 µM,≤ 0.3 µM,1 µM,1 µM,1 (active),1 (active),1 (active),1 (active),1 (active),1 (active),1 (active),1 (active),1 (active),1 (active),1 (active),1 (active),1 (active),1 (active)
COc1cc2nc(-c3cc(F)ccc3O)nc(N[C@@H]3CNC[C@H]3C(C)(C)O)c2cc1OC,3 µM,9 µM,9 µM,9 µM,9 µM,1 µM,1 (active),1 (active),1 (active),1 (active),1 (active),1 (active),1 (active),1 (active),1 (active),1 (active),1 (active),1 (active),1 (active),1 (active)
Cn1cc(-c2[nH]c3cc(NC(=O)[C@H](N)C4CCCCC4)cc4c3c2C=NNC4=O)cn1,9 µM,9 µM,9 µM,3 µM,9 µM,1 µM,1 (active),1 (active),1 (active),1 (active),1 (active),1 (active),1 (active),1 (active),1 (active),1 (active),1 (active),1 (active),1 (active),1 (active)
CC(C)(C)Nc1nc(Nc2ccc(C(N)=O)cc2)cc(N)c1C#N,3 µM,3 µM,3 µM,3 µM,3 µM,3 µM,1 (active),1 (active),1 (active),1 (active),1 (active),1 (active),1 (active),1 (active),1 (active),1 (active),1 (active),1 (active),1 (active),1 (active)
COc1c(Nc2cc(C)[nH]n2)nc(Sc2ccc(S(=O)(=O)Cc3cccc([N+](=O)[O-])c3F)cc2F)nc1N1CCOCC1 [Centrinone],3 µM,3 µM,1 µM,3 µM,3 µM,1 µM,1 (active),1 (active),1 (active),1 (active),1 (active),1 (active),1 (active),1 (active),1 (active),1 (active),1 (active),1 (active),1 (active),1 (active)
OC[C@H]1O[C@@H](n2cnc3c(NCc4ccco4)ncnc32)[C@H](O)[C@@H]1O [Kinetin riboside],1 µM,3 µM,3 µM,3 µM,3 µM,3 µM,1 (active),1 (active),1 (active),1 (active),1 (active),1 (active),1 (active),1 (active),1 (active),1 (active),1 (active),1 (active),1 (active),1 (active)
CNC(=O)Nc1ccc(-c2nc(N3CC4CCC(C3)O4)c3cnn(C4CCC5(CC4)OCCO5)c3n2)cc1,≤ 0.3 µM,≤ 0.3 µM,≤ 0.3 µM,≤ 0.3 µM,≤ 0.3 µM,≤ 0.3 µM,1 (active),1 (active),1 (active),1 (active),1 (active),1 (active),1 (active),1 (active),1 (active),1 (active),1 (active),1 (active),1 (active),1 (active)
CCCCc1oc2ccccc2c1C(=O)c1cc(I)c(OCCN(CC)CC)c(I)c1 [amiodarone],3 µM,9 µM,9 µM,9 µM,3 µM,9 µM,1 (active),1 (active),1 (active),1 (active),1 (active),1 (active),1 (active),1 (active),1 (active),1 (active),1 (active),1 (active),1 (active),1 (active)
